Assay results as given in PubChem BioAssay (EPA / NIEHS).
Records with an inconclusive call do not appear. The source made the active and inactive calls. The calls were made as follows: active = hit-call score of the fitted dose curve at least 0.9, where 1 is the maximum; inconclusive = response in the unintended direction; inactive = score below 0.9.

Experiment: ATG_M_32_TRANS: Attagene TRANS-FACTORIAL HepG2 Assay for M32 Transcription Factor (Internal Marker) (AID 2282984)
Conditions: HepG2 Attagene TRANS M32 internal marker reporter
Procedure: ATG_TRANS is a cell-based, multiplexed-readout assay that uses HepG2, a human liver cell line, with measurements taken at 24 hours after chemical dosing in a 24-well plate.ATG_M_32_TRANS is one of 30 assay component(s) measured or calculated from the ATG_TRANS assay. It is designed to make measurements of mRNA induction, a form of inducible reporter, as detected with fluorescence intensity signals by Reverse transcription polymerase chain reaction (RT-PCR) and Capillary electrophoresis technology.Data from the assay component ATG_M_32_TRANS was analyzed into 1 assay endpoint. This assay endpoint, ATG_M_32_TRANS, was analyzed in the positive analysis fitting direction relative to DMSO as the negative control and baseline of activity. Using a type of inducible reporter, measures of mRNA for gain-of-signal activity can be used to understand the background control at the transcription factor-level as they relate to the gene . Furthermore, this assay endpoint can be referred to as a secondary readout, because this assay has produced multiple assay endpoints where this one serves a background control function. To generalize the intended target to other relatable targets, this assay endpoint is annotated to the background measurement intended target family, where the subfamily is internal marker.
Human liver HepG2 cells are transiently transfected with multiple reporter transcription units (MRTUs) in 6-well plates using FuGene 6 reagent (Roche; 3 ml FuGene/1 mg DNA). The MRTU constructs are regulated by a cis-regulating element (promoter). […] A major difference between the CIS and TRANS system is that in CIS activities of endogenous TFs are measured, whereas the TRANS assay evaluates changes in activities of exogenous, chimeric NR-Gal4 proteins. […] At the end of 24 hour incubation, total RNA was isolated using TriZol reagent (Invitrogen). The isolated RNA is then reverse-transcribed using oligo(dT) primer and Mo-MLV reverse transcriptase (Invitrogen) with DNAse I (Ambion) treatment for 30 min. The one-tenth of the produced cDNA was amplified by PCR using Taq DNA polymerase (Invitrogen) and two reporter sequence-specific primers. The PCR products were fluorescently labeled by primer extension with 6-arboxyfluorescein (6-FAM) 5'-labeled reporter sequence-specific primer (2 min at 95 C, 20 s at 68 C and 10 min at 72 C) and these products were digested with 5U of HpaI (New England Biolabs) for 2h at 37 C. The fragments were purified using Qiaquick PCR columns (Qiagen), analyzed on an ABI 3130xL genetic analyzer (Applied Biosystems) with peak positions identified by using a set of X-rhodamine (ROX)-labeled MapMarker1000 molecular weight standards (BioVentures). The raw capillary electrophoresis data was processed using Attagraph software (Attagene).

Structure (SMILES)	outcome
CC1C(C)(C)C2=C(C(=O)CCC2)C1(C)C (stereo not given)	inactive
Cn1cccc1	inactive
CCC(C)c1ccccc1 (stereo not given)	inactive
CC1(C)C(=O)N(CO)C(=O)N1CO	inactive
CC(C)CO	inactive
NC(=O)Nc1ccccc1	inactive
Cc1ccc([N+](=O)[O-])cc1N	inactive
CC(=O)OCC=C(C)C	inactive
Nc1ccc(Cl)c(N)c1	inactive
CCCCCC1=CCCC1=O	inactive
Cc1cc(=O)[nH]c(=O)[nH]1	inactive
CC1OC(=O)C(C)OC1=O (stereo not given)	inactive
NNS(=O)(=O)c1ccc(Oc2ccc(S(=O)(=O)NN)cc2)cc1	inactive
Cc1ccccc1CCO	inactive
COc1ccc(C(=O)/C(Br)=C\C(=O)O)cc1	inactive
C=CCNCC=C	inactive
CCC(C)C(=O)OC (stereo not given)	inactive
CC(C)CCOCc1ccccc1	inactive
CCCCCCCCCCCCC	inactive
N#Cc1ccc(C(c2ccc(C#N)cc2)n2cncn2)cc1	inactive

Structure (SMILES)	outcome
Cc1ccc2c(c1)CCCN2	inactive
CCCCCCCCCC(C)=O	inactive
O=C(OCCc1ccccc1)c1ccccc1	inactive
O=C(O)c1ccc2c(c1)C(=O)OC2=O	inactive
CC(=O)OCCc1ccccc1	inactive
CC(=O)/C=C/C1C(C)=CCCC1(C)C (stereo not given)	inactive
C1CCSC1	inactive
CC(C)(CO)COC(=O)C(C)(C)CO	inactive
CCc1cccc(C)c1N(C(=O)CS(=O)(=O)O)C(C)COC (stereo not given)	inactive
CCCCNC(=S)NCCCC	inactive
CCCSSCCC	inactive
CCCCCCCCCCCCc1ccc(O)cc1	inactive
COC(=O)CC(C)CCC=C(C)C (stereo not given)	inactive
CCc1occc(=O)c1O	inactive
CCCCC/C=C\C/C=C\CCCCCCCC(=O)O	inactive
CCCCCCCCCCCCCCCCCCOS(=O)(=O)O	inactive
Clc1cc(Cl)c(Cl)c(Cl)c1Cl	inactive
CC(=O)OC1CCCCC1	inactive
Cn1ccnc1	inactive
CC(=O)OCc1ccccc1	inactive
